Measurements from PubChem BioAssay (NCI).
This is part of a sample that, as a whole, favours compounds with a hit. Of some 83,000 tested, about 20% had one in any assay.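 The test compound was applied at a single concentration to cells in 96-well plates for 48 hours, and percent growth was recorded.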 Values without a mark were called inactive. The source made the active and inactive calls. How the source made its calls: active means growth percent below 10; inactive means the rest.

system: HL-60(TB) leukemia; test: NCI-60 one-dose screen, 48 h (100 = growth as untreated, 0 = no growth, -100 = all killed); conditions: 10 µM unless noted

| SMILES | growth |
| --- | --- |
| COc1ccc(-c2cc(-c3cc(OC)c(OC)c(OC)c3)c(C#N)c(N3CCOCC3)n2)cc1O | -31.8% (active) |
| Cc1cccc(C)c1N1C(c2ccccc2)=NNC12C=CC(=O)c1c(O)cccc12 (stereo not drawn) | 61.2% |
| O=C(OCc1ccc2c(Br)cc(Br)c(O)c2n1)N1CCN(C(=O)c2cc3ccccc3[nH]2)CC1 | 53.9% |
| NC(=NCc1ccccc1)C(N=Nc1ccccc1)C(=O)NCc1ccccc1 (stereo not drawn) | 72% |
| COc1ccc(-c2nc(-c3cn(C)c4ncccc34)cs2)cc1 | 13% [100 µM] |
| COc1ccc(C2=C/C(=C\c3ccccc3O)C(=O)N2Cc2ccccc2)cc1 | 40.9% |
| O=[N+]([O-])c1ccc(-c2cc3c(Nc4ccc(OCc5cccc(Cl)c5)c(Cl)c4)ncnc3s2)cc1 | 44.2% |
| C#C[C@]1(O)CC[C@H]2[C@@H]3CC=C4c5nc(Nc6ncccn6)sc5CC[C@]4(C)[C@H]3CC[C@@]21C | 60.4% |
| COc1ccc2c(c1)cn1c3ccc(OC)cc3[nH]c(=O)c21 | -53.8% (active) |
| CCN(CC)c1ccc2cc(C(Nc3ccc(Br)c(C(F)(F)F)c3)c3nnnn3C(C)(C)C)c(=O)oc2c1 (stereo not drawn) | 93% |
| CN(C)c1ccc(C(=O)OCCCCCCl)cc1 | 76% |
| COc1cc(CNC(=O)CCCC/C=C/C(C)C)ccc1OCc1cn(-c2ccc([N+](=O)[O-])cc2)nn1 | 81% |
| COc1cc(-c2cc(-c3ccc(C)cc3)nc3nc(N)[nH]c(=O)c23)ccc1Oc1ccnc2cc(Cl)ccc12 | 56.2% |
| N#CC1C(c2ccc(Cl)cc2)=Nc2c(c(-c3ccccc3)nn2-c2ccccc2)C12C(=O)Nc1ccc(Cl)cc12 (stereo not drawn) | -1.59% (active) |
| CC(C)CCC[C@@H](C)[C@H]1CC[C@H]2[C@@H]3CC=C4N(c5ccccc5)C(=O)CC[C@]4(C)[C@H]3CC[C@]12C | 90.9% |
| COc1cc(N2C(=O)C=CC2=O)ccc1N1C(=O)C=CC1=O | 82.9% |
| CCCCCOc1ccc(C(=O)/C(Br)=C/C(=O)O)cc1 | 69.3% |
| Cc1ccc(-c2nc3nc(-c4ccccc4)nc(N4CCN(S(=O)(=O)c5ccccc5)CC4)c3o2)cc1 | 107% |
| CN(CSc1ccc(Cl)cc1)c1ccc(CSc2ccc(Cl)cc2)cc1 | -16.2% (active) |
| Cc1nnc2c(Cc3ccccc3)nc3ccccc3n12 | 95.7% |
| CCCCCCCCCCCCCC(=S)NCCCC[C@H](NC(=O)OCc1ccccc1)C(=O)Nc1ccccc1 | 8.79% (active) |
| O=S1(=O)c2ccccc2Oc2ccccc21 | 89.5% |
| COc1ccc(Nc2ncc(I)c(NCCCNC(=O)C3CCC3)n2)cc1 | -37.6% (active) |
